Screen size: about 320,000 compounds; about 210 (0.066%) were called active.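 The calls were made as follows: active = GFP response relative to DMSO above a set limit, near the screen mean plus 3 SD (cut at about 150% in these data); inconclusive = Fewer than 70 cells measured for a yeast strain; inactive = the rest.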 Shown is part of a subset that was picked to be rich in actives.

The nature of the assay: TOR pathway RTG branch CIT2 reporter changes – S. cerevisiae, GFP fusion, multiplex flow cytometry, MLPCN library, primary screen (AID 2029).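 Also: ratio of well median GFP fluorescence to mean of DMSO wells on the plate.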 The note with it: S. cerevisiae CIT2-GFP strain, 3 h, at 10 µM, active compounds read high, 100 means same as DMSO wells. (A flow cytometer gives signals particle by particle.)
`O=C(Nc1ccc(-c2cscn2)cc1)C1CCCN(Cc2ccc(CO)o2)C1` (stereo unspecified): the GFP response vs DMSO was 97.5% (inactive). To `O=C(NCc1cc(F)cc(C(F)(F)F)c1)C1CCC(=O)N(C2CCCC2)C1` (stereo unspecified) belongs 98.4% (inactive); to `CC(Oc1ccc(Cl)cc1)c1ccnn1S(C)(=O)=O` (stereo unspecified), 88.9% (inactive); to `CC(C)=CCN1CCN(CCCc2ccccc2)CC1CCO` (stereo unspecified), 105% (inactive).

Regarding `Cc1ccc(S(=O)(=O)c2nnn3c2nc(N2CCN(c4ccccn4)CC2)c2ccccc23)cc1`, the GFP response vs DMSO is 94.5% (inactive).

With `C/C(=N\NC(=O)c1cc2c(s1)CCC(C)C2)c1cccnc1` (stereo unspecified), the GFP response vs DMSO was 104% (inactive). As for `O=C(COC(=O)C12CC3CC(CC(O)(C3)C1)C2)NC12CC3CC(CC(C3)C1)C2`, the figure is 88.4% (inactive); as for `Cc1cc(C)cc(NS(=O)(=O)c2ccc(Oc3ncc(C(F)(F)F)cc3Cl)cc2)c1`, 99.4% (inactive). As for `COc1ccc(C2(C)ON(c3ccccc3C(F)(F)F)C2=O)cc1` (stereo unspecified), the figure is 97% (inactive); as for `COC(=O)COc1ccc2c(=O)c(Oc3ccccc3Br)coc2c1`, 100% (inactive); as for `CN(C)CCN(C(=O)C1=COCCO1)c1nc2ccc(Cl)cc2s1`, 92.3% (inactive).

With `CCN1/C(=C\c2ccc3ccccc3[n+]2CC)Sc2cc(C)ccc21`, the GFP response vs DMSO was 1560% [may fluoresce green] (active). To `CNc1nc(SC)nc(N(C#N)CC(=O)OC)n1` belongs 104% (inactive). As to `CC(=O)NS(=O)(=O)c1ccc2c(c1)Cc1cc(S(=O)(=O)NC(C)=O)ccc1-2`, the GFP response vs DMSO was 99.9% (inactive). As for `COC(=O)C1=C(C)N(Cc2ccccc2)C(=NCCCOC(C)C)N[C@H]1c1ccccc1`, the figure is 69.2% (inactive).

For the molecule `Cc1ccc(C)c(Cn2nnc3c(=O)[nH]c(C(=O)Nc4ccc(F)cc4)nc32)c1`, the GFP response vs DMSO was 99.3% (inactive). To `CC1CCCCC1NC(=O)COc1ccc(C#N)cc1` (stereo unspecified) belongs 100% (inactive); to `COc1cc(CO)c(C2(CO)CCCC2)cc1OC`, 94.8% (inactive). As for `COc1ccc(NC(=O)CN(C)C(=O)c2n[nH]c3ccccc23)cc1`, the figure is 101% (inactive); as for `CC1CC1C(=O)OCC(=O)c1c(N)n(C)c(=O)n(C)c1=O` (stereo unspecified), 97.2% (inactive).

For `COc1ccc(CNS(=O)(=O)c2cc(-c3cc(C)no3)ccc2C(C)C)cc1`, the GFP response vs DMSO is 95.4% (inactive). With `Cc1cc(N=Nc2ccc3ccccc3c2)ccc1O`, the GFP response vs DMSO is 97.3% (inactive).

Consider `O=C(CSc1ccc(C(F)(F)F)cc1[N+](=O)[O-])NCCOc1ccccc1`, for which the GFP response vs DMSO is 108% (inactive).

Regarding `COc1ccc(/C=C(\C#N)c2c[nH]c3ccccc23)cc1`, the GFP response vs DMSO is 79.6% (inactive). As for `COCCNC(=O)CN(Cc1ccco1)C(=O)CCC(=O)Nc1nccs1`, the figure is 105% (inactive). To `O=C(COC(=O)c1ccc(O)cc1O)c1ccc2c(c1)OCCO2` belongs 95.1% (inactive).

On to `O=C(COC(=O)c1cc(S(=O)(=O)N2CCOCC2)ccc1Cl)NCCc1ccccc1`, for which the GFP response vs DMSO was 98.2% (inactive). Take `CC(C)(C)n1nc(Cc2cccc3ccccc23)c(C#N)c1N`: the GFP response vs DMSO is 91.2% (inactive).

In the case of `NC(=S)Nc1c(Cl)cccc1Cl`, the GFP response vs DMSO is 104% (inactive). To `Cc1ccc2c(=O)oc(N(C)C)nc2c1` belongs 105% (inactive). Take `CS(=O)(=O)N1CCN=C1SCc1ccc(F)cc1`: the GFP response vs DMSO is 102% (inactive). As for `COC(=O)C[n+]1cccc2ccccc21`, the figure is 175% (active); as for `Cc1cc(C(=O)COc2ccccc2Cl)c(C)n1C1CC1`, 80.4% (inactive). As for `COc1ccc(CN2CC[C@H]3C=CC[C@@H](C(=O)N4CCOCC4)[C@H]3C2=O)cc1OC`, the figure is 99.2% (inactive); as for `COc1ccc(/C=N/NC(=O)C(C)N(c2ccc(OC)cc2)S(C)(=O)=O)cc1` (stereo unspecified), 109% (inactive); as for `CCCCOc1ccc(C(=O)NCC(=O)OCC(=O)c2c(N)n(C)c(=O)n(C)c2=O)cc1`, 92.4% (inactive). As for `CC(=O)c1ccc(S(=O)(=O)NCc2nnnn2-c2ccccc2)cc1`, the figure is 108% (inactive). As for `O=C(NCc1nnc(SCC(=O)N2CCCc3ccccc32)o1)c1ccccc1F`, the GFP response vs DMSO is 91.6% (inactive). To `O=C(NCC1CCCO1)c1ccccc1-c1nc(-c2ccccc2Cl)no1` (stereo unspecified) belongs 77% (inactive). To `Cc1cc(C(=O)CC#N)c(C)n1-c1c(C)n(C)n(-c2ccccc2)c1=O` belongs 92.1% (inactive); to `CC(C)Oc1ccc(CCc2n[nH]c(=S)n2Cc2ccccc2)cc1`, 98.5% (inactive); to `N#Cc1nc(N)nc(N(c2ccccc2)c2ccccc2)n1`, 113% (inactive). For `COc1ccccc1N1CCN(CC(=O)Nc2ccnn2C2CCCC2)CC1`, the GFP response vs DMSO was 98.2% (inactive). On to `Cc1cccc[n+]1CC(=O)c1ccccc1`, for which the GFP response vs DMSO was 113% (inactive). To `COc1ccc([C@H]2CC(=O)C=C(/C=C/c3ccc(Cl)cc3)C2)cc1` belongs 104% (inactive); to `COc1cccc(NC(=O)CN(C)C(=O)c2cc(C3CC3)nn2-c2ccccc2)c1`, 106% (inactive).

(Values after PubChem BioAssay AID2029 (NMMLSC, 2009).)
